In the library only some 4.6% were active in any assay of this set; here they are far more common.
VACV mCherry inh = qHTS for Stage-Specific Inhibitors of Vaccinia Orthopoxvirus: mCherry Reporter Primary qHTS; actives 0.63% (n = 310,000); Vaccinia virus mCherry reporter infection, fluorescence; Potency, µM (doses to about 36.5 µM), for the others: top-dose activity change, negative = inhibition, usual class: inhibitors; calls by dose curve; tested in A549 cells; also: nearly all actives have a fitted effect of over 35% in size
MARV entry inh = qHTS for inhibitors of binding or entry into cells for Marburg Virus | Marburg virus pseudotyped entry inhibition, cell reporter | Potency, µM (doses to about 37.8 µM), inactives show at the highest dose activity change, negative = inhibition, most hits filed as inhibitors | actives 1.8% (n = 300,000); calls by dose curve; tested in HEK293 cells
Lassa entry inh = qHTS for Inhibitors of binding or entry into cells for Lassa Virus. Lassa virus pseudotype entry inhibition, cell reporter. Potency, µM (series often up to 37.9 µM), inactives show at the top dose activity change, negative = inhibition, usual class: inhibitors. actives 1.2% (n = 300,000); calls by dose curve; tested in HEK293 cells; also: nearly all actives have a fitted effect of over 50% in size
VACV Venus inh = qHTS for Stage-Specific Inhibitors of Vaccinia Orthopoxvirus: Venus Reporter Primary qHTS | Vaccinia virus Venus reporter expression, fluorescence | Potency, µM (series often up to 36.5 µM), for the others: at the top dose activity change, negative = inhibition, actives largely listed as inhibitors | actives 0.46% (n = 330,000) | AID 720580, 2013; calls by dose curve; tested in A549 cells; also: nearly all actives have a fitted effect of over 30% in size
HCV inhibitor = qHTS Assay for Inhibitors of Hepatitis C Virus (HCV). Huh7.5.1 HCVcc-Cre infection, luciferase reporter, 44 h. Potency, µM (series often up to 41.8 µM), without a hit: top-dose activity change, negative = inhibition, actives largely listed as inhibitors. actives 3.4% (n = 340,000). AID 651820, 2012; active = well fitted inhibition curve with a large enough effect; inconclusive = small, poorly fitted or top-dose-only effect, or another doubt; inactive = no such curve, though single readings can be large or run the other way
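Compounds are dispensed onto cells plated 4 h earlier at 1,000 per well, with HCVcc-Cre virus (about 0.5 moi) added next. Following 44 h of culture, luminescent signal is measured for 15 sec after 15 min with substrate at room temperature.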
An asterisk follows results filed as active; i = inactive; ? = inconclusive; nt = no result shown; ! = not active in a repeat; [ ] = remark or other dose. % is scaled to controls: 0 for no effect and ±100 for the full control effect; potency is read from the fitted curve at half-maximal effect.

SMILES	VACV mCherry inh	MARV entry inh	Lassa entry inh	VACV Venus inh	HCV inhibitor
Cc1ccc(S(=O)(=O)N2CCOCC2)cc1C(=O)OCC(=O)Nc1ccc2c(c1)OCO2	-6.7%	-2.4%	10.6%	-5.1%	-11.1%
CC(C)COc1ccc(CNC(=S)Nc2ccccc2)cc1Cl	-25.8%	?	-12.4%[46.1 µM]	-16.2%	10µM*
CCOC(=O)c1c(NC(=O)C(C)OC(=O)C2=COCCO2)sc2c1CCCC2 (stereo unspecified)	nt	nt	nt	nt	12.6µM*
COc1cc(Cl)c(NC2=CC(=O)C(=O)c3ccccc32)c(OC)c1	nt	nt	nt	nt	15.8µM*
CC(=O)OCC1O[C@@H](O[C@@H]2C[C@H]3C(C)(C)[C@H](OC(C)=O)CC[C@]3(C)[C@H]3CC[C@]45C[C@]4(CC[C@H]5[C@@H](C)C[C@@H](O)[C@H](O)C(C)(C)O)[C@@]32C)[C@H](O)[C@@H](O)[C@@H]1O (stereo partly specified)	nt	?	14.6µM*	nt	-3.7%[8.37 µM]
COc1ccc(S(=O)(=O)N2CCOCC2)cc1NC(=O)CN(C)CC(=O)Nc1cccc(F)c1	nt	nt	nt	nt	-21.0%
Cc1ccc(Cn2c(C(=O)O)c(CNC3CCCCCC3)c3ccc(C)cc32)cc1	-0.6%	nt	7.0%[46.1 µM]	-4.4%	nt
C(=C1C=c2ccccc2=C1)c1ccc(N=Nc2ccc(C=C3C=c4ccccc4=C3)cc2)cc1	-0.1%	nt	nt	-12.9%	nt
CC(CC(=O)Nc1ccc(Cl)c(S(=O)(=O)N2CCOCC2)c1)c1ccccc1 (stereo unspecified)	-13.7%	?	-43.8%	?	2.51µM*
COc1ccc(NC(=O)CC2CCCC2)cc1S(=O)(=O)N1CCCCC1	-6.0%	-0.5%	10µM*	-24.6%	-26.6%
COC(=O)CCCC(=O)N(C)CC1CCCN(CCc2ccccc2C)C1 (stereo unspecified)	-1.3%	-3.8%[46.1 µM]	0.3%[46.1 µM]	-6.1%	1.4%
Cc1ccc(COC(=O)c2nn(C)c(=O)c3ccccc23)cc1	-16.9%	26.5%[46.1 µM]	?	-19.6%	10µM*
Cc1nn(C)cc1NC(=O)CCSc1nc(-c2ccco2)cc(C(F)(F)F)n1	nt	?	-14.4%	-19.3%	11.2µM*
N[C@@H](Cc1cc(I)c(Oc2ccc(O)c(I)c2)c(I)c1)C(=O)O	31.6µM*!	-21.7%	?	10µM*!	?
COCCCN(C(=O)c1ccccc1F)c1nc(-c2ccc(OC)cc2)cs1	nt	nt	nt	nt	10µM*
CCOc1ccc(N(C(=O)c2ccc(OC)cc2)S(=O)(=O)c2ccc3c(c2)n(C)c(=O)n3C)cc1	-10.5%	?	?	-7.4%	nt
COc1ccc(C2=NN(CC(=O)NCCc3ccccc3)C(=O)CC2)cc1	-6.2%	nt	-0.3%[46.1 µM]	-7.1%	nt
COC(=O)c1cccc(C(=O)N2CCc3c(cnc(C)c3CNC(=O)c3ccsc3)C2)c1	-7.4%	nt	nt	12.6%	nt
C=C1C(=O)O[C@@H]2C[C@@H](C)[C@@H]3C4OC4C(=O)[C@@]3(C)[C@@H](O)[C@H]12 (stereo partly specified)	?	nt	nt	14.1µM*	?
CN1CCN(C(=O)C23CC4CC(C2)CC(c2ccccc2)(C4)C3)CC1	-9.5%	?	?	-4.4%	10µM*
CCOc1ccc(NC(=O)CC2C(=O)N(c3ccc(C)cc3)C(=O)N2Cc2ccc(OC)cc2)cc1 (stereo unspecified)	-10.6%	-19.3%[46.1 µM]	?	-1.8%	nt
COc1ccc(CN(C)C(=O)c2ccc(OCC(=O)Nc3cccc(C(F)(F)F)c3)c(OC)c2)c(OC)c1	-2.6%	?	?	?	0.562µM*
COc1ccc(NC(=O)N(C)C[C@H]2Oc3c(NC(=O)Nc4ccc(C(F)(F)F)cc4)cccc3C(=O)N([C@H](C)CO)C[C@@H]2C)cc1	-16.1%	nt	nt	?	6.31µM*
CCOc1ccccc1OCC(=O)Nc1ccc(OC)c(S(=O)(=O)N2CCCCC2)c1	-14.4%	?	-9.0%	-19.9%	?
CC(=O)N1CCN(c2ccc(NC(=O)c3ccc4c(c3)OCCO4)cc2Cl)CC1	i	?	?	-11.7%	-4.6%
COc1ccc(N2C(=O)CCSC23C(=O)N(Cc2ccc(F)cc2)c2ccccc23)cc1 (stereo unspecified)	11.2µM*	nt	?	?	nt
Cc1cc(C(=O)Cn2ncc(Cl)c(Cl)c2=O)c(C)n1CC(F)(F)F	?	?	?	14.1µM*	?

Bioassay records as filed in PubChem BioAssay.
